Sampled rows, rich in hits. Any-hit rate of the full collection: about 27%.
CYP2C19 inhib – blockers of cytochrome P450 2C19 activity – biochemical, luminescence, ADME assay, primary screen. inhibition, % at 5 µM. CYP2C19 Supersomes, luciferin-H EGE luminescence, 30 min. hit rate 21% among 96,000. P33261. AID 778, 2007;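 active = CYP2C19 inhibition above a set limit at 5 µM in the primary screen, cut at about 50% in these data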;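 also: plate controls were negative control wells for no effect and 2.5 mM tranylcypromine positive control for full effect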
Target sequence (P33261 whole entry, looked up): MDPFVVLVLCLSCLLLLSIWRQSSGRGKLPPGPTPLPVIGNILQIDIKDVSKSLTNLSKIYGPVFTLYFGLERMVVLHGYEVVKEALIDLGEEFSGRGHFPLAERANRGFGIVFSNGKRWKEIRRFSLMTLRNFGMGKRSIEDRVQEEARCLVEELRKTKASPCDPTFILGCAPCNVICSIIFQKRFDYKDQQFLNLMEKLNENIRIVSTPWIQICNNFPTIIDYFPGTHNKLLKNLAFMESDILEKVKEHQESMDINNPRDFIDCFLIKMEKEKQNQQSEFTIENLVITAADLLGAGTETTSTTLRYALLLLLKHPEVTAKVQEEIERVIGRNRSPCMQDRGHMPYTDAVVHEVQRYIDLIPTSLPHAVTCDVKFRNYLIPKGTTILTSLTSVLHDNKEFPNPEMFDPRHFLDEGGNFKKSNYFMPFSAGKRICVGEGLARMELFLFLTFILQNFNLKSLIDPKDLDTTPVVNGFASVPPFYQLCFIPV
CYP2C19 act – human CYP2C19 activators, primary screen, biochemical, luminescence; AID 1025, 2008; recombinant CYP2C19, luciferin-H EGE luminescence; stronger effect = higher value; 0 = fully inhibited enzyme, 1 = untreated enzyme; activation factor at 5 µM; 96,000 tested, under 10 active; Cytochrome P450 2C19 (Homo sapiens), P33261;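 active = activation factor of at least 2 at 5 µM in the primary screen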;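 also: 0 = wells with 2.5 mM tranylcypromine and 1 = vehicle-only wells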
sEH act – soluble epoxide hydrolase activators, primary screen, biochemical, human sEH; Bifunctional epoxide hydrolase 2 (Homo sapiens), P34913; purified human sEH enzymatic activity, activator screen; activation, % at 2 µM; hit rate 0.04% among 91,000; AID 717, 2007; in the data active = activation above about 37%
CYP2C9 inhib – blockers of cytochrome P450 2C9 activity – biochemical, luminescence, ADME assay, primary screen; P11712; CYP2C9 Supersomes, luciferin-H conversion; inhibition, % at 5 µM; AID 777, 2007; hit rate 20% among 96,000;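 active = blocking of liver enzyme CYP2C9 beyond about 50% at 5 µM, limit read from the data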
CYP2C9 act – human CYP2C9 activators, primary screen, biochemical, luminescence | Cytochrome P450 2C9 (Homo sapiens), P11712 | hit rate 1.4% among 96,000 | activation factor at 5 µM | recombinant CYP2C9, luciferin-H conversion; stronger effect = higher value; factor 1 = untreated enzyme, 0 = blocked;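 active = activation factor of 2 or more for CYP2C9 at a 5 µM dose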;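 also: 0 = sulfaphenazole-blocked wells and 1 = vehicle-only wells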
sEH inhibitor – soluble epoxide hydrolase inhibitors, primary screen, biochemical, human sEH; Bifunctional epoxide hydrolase 2 (Homo sapiens), P34913; recombinant human sEH enzymatic activity assay; inhibition, % at 2 µM; hit rate 0.34% among 91,000; in the data active = inhibition above about 80%
The depositor's hits bear a star; x = no result given.

SMILES	CYP2C19 inhib	CYP2C19 act	sEH act	CYP2C9 inhib	CYP2C9 act	sEH inhibitor
Cc1cc(N)c(NC2=CC(=O)CC(C)(C)C2)cc1C	8	0.9	-4	-9	1.1	3
Cc1ccc2nc(SCC(=O)c3ccc(Cl)s3)[nH]c2c1	48	0.5	-4	60*	0.4	6
O=c1oc2ccccc2c(Nc2ccccc2)c1[N+](=O)[O-]	x	x	-3	x	x	6
CC(=NCCCn1ccnc1)c1c(-c2ccccc2)[nH]n(-c2nc3ccccc3s2)c1=O	99*	0	10	98*	0	-12
COc1ccc(S(=O)(=O)Nc2ccccn2)cc1OC	8	0.9	6	-14	1.1	-8
O=C(Nc1ccc2c(c1)OCO2)C1CCCN(S(=O)(=O)c2cccs2)C1 (stereo unspecified)	53*	0.5	-53	68*	0.3	52
COC(=O)c1sccc1NC(=O)c1ccc(Br)s1	1	1	2	-4	1	0
CCCc1nnc(NC(=O)CCCN2C(=O)c3ccccc3C2=O)s1	6	0.9	9	30	0.7	-10
Cn1c(=O)cc(SCC(=O)NCCN2CCN(c3ccccc3F)CC2)c2cc(Cl)ccc21	33	0.7	-21	-14	1.1	20
COC(=O)c1sc(NC(=O)CC(C)C)c(C(=O)OC)c1C	59*	0.4	-3	26	0.7	2
Cc1onc(-c2ccccc2Cl)c1C(=O)Nc1cccc(-c2nc3ncccn3c2C)c1	55*	0.5	6	52*	0.5	-7
O=c1c2cc(N3CCOCC3)ccc2[nH]c(=S)n1Cc1ccc(Cl)cc1	20	0.8	4	58*	0.4	-2
CCOc1ccccc1Oc1ccc(C(F)(F)F)cn1	0	1	-6	-7	1.1	8
COc1ccc(CNc2oc(Cc3cccc4ccccc34)nc2C#N)cc1	79*	0.2	-9	96*	0	10
CC(=O)c1coc2ccc(OCC(=O)O)cc12	x	x	-4	x	x	3
CCC(=O)N1CCN(c2ccc(Cl)cc2NC(=O)c2ccc3c(c2)OCCO3)CC1	26	0.7	0	71*	0.3	-6
S=C(NCCc1ccccc1)Nc1ccc(Cl)cc1Cl	86*	0.1	-16	46	0.5	18
Cn1cc(/C=N/n2cnc3scc(-c4ccccc4)c3c2=O)c2ccccc21	12	0.9	-6	42	0.6	5
CC(=O)Nc1ccc(S(=O)(=O)N(CC(=O)O)Cc2ccccc2)cc1	4	1	-10	-7	1.1	12
CCOC(=O)N1CCN(C(=O)CSCC(=O)Nc2nc(-c3ccc(-c4ccccc4)cc3)cs2)CC1	34	0.7	2	44	0.6	-1
CCCCn1c(SCC(=O)Nc2nc(C)cs2)nnc1-c1cccnc1	0	1	20	-6	1.1	-20
O=c1c(-c2nnc(SCc3ccc(Cl)cc3)o2)cccn1Cc1ccccc1	91*	0.1	17	45	0.6	-14
O=C(Cn1c(-c2ccccc2)noc1=O)Nc1ccc(N2CCCCCC2)cc1	-10	1.1	0	2	1	2
COc1cccc(C(=O)N2CCN(Cc3ccccc3C(F)(F)F)CC2)c1	95*	0.1	x	37	0.6	x
c1cc2c3c(cccc3c1)NC1(CCCCCC1)N2	87*	0.1	x	62*	0.4	x
SMILES	CYP2C19 inhib	CYP2C19 act	sEH act	CYP2C9 inhib	CYP2C9 act	sEH inhibitor
CCOc1ccc(N=c2scc(-c3ccccc3)n2CCO)cc1	68*	0.3	-2	48	0.5	-3
Cc1ccc(C(=O)OCC(=O)NC(=O)c2cccn2C)cc1	14	0.9	6	1	1	-6
O=C(NC1CCCC1)C(c1ccccc1F)N(C(=O)c1ccco1)C1CCCC1 (stereo unspecified)	25	0.7	x	51*	0.5	x
CCOC(=O)c1c(C)nc2sc3c(=O)n(-c4ccc(C(C)=O)cc4)cnc3c2c1-c1ccc(Cl)cc1	94*	0.1	5	88*	0.1	-6
COc1cccc(OCCCCSc2ncccn2)c1	20	0.8	12	20	0.8	-12
O=C(Nc1ccccc1Sc1ccccc1)c1ccccc1F	x	x	15	x	x	-18
COc1ccccc1CN(Cc1nc2ccccc2c(=O)[nH]1)S(=O)(=O)c1ccc2ccccc2c1	x	x	0	x	x	6
CCOC(=O)n1ccc(C(=O)Nc2ccccc2F)n1	7	0.9	x	19	0.8	x
O=C(c1ccc(S(=O)(=O)N2CCOCC2)cc1)N1CCN(c2ccccc2F)CC1	-7	1.1	5	-9	1.1	-2
Cc1nn(-c2ccccc2)c(Cl)c1/C=N/Nc1ccc(S(=O)(=O)Nc2ccccc2C(=O)O)cc1[N+](=O)[O-]	5	1	6	69*	0.3	-3
Cc1noc(C)c1COC(=O)CCc1nc2ccccc2c(=O)[nH]1	41	0.6	6	59*	0.4	-4
O=C(Nc1nccs1)c1ccc(Cl)c(S(=O)(=O)N2CCCCC2)c1	65*	0.3	-4	53*	0.5	4
COc1ccc(C2(O)CCN(Cc3nnnn3Cc3ccc(C)cc3)CC2)cc1	51*	0.5	-4	63*	0.4	3
O=C(OC1CCS(=O)(=O)c2sccc21)c1ccccc1 (stereo unspecified)	56*	0.4	-2	35	0.7	0
Cc1ccc2c(CC(=O)O)coc2c1C	5	0.9	x	6	0.9	x
Cc1cc(C)n(C(C)n2nc(C)cc2C)n1	17	0.8	5	-8	1.1	-2
CCOC(=O)C1CCCN(c2c(NCCCN3CCCC(C)C3)c(=O)c2=O)C1 (stereo unspecified)	2	1	-9	10	0.9	10
NC(=O)CN1CCN(C(=O)Nc2ccccc2)CC1	-4	1	x	-7	1.1	x
O=C(c1ccco1)c1nnn(Cc2ccccc2)c1-c1ccccc1	13	0.9	-7	54*	0.5	8
COc1ccc(/C=N/N=C2/NC(=O)C(c3ccccc3)(c3ccccc3)S2)cc1	5	0.9	2	82*	0.2	0
CCOC(=O)c1c(C)oc2cc(Br)c(OC(C)C(=O)OCC)cc12 (stereo unspecified)	94*	0.1	1	91*	0.1	0
CCCn1nnnc1SCC(=O)c1ccc(NC(C)=O)cc1	29	0.7	3	8	0.9	-4
CC(Oc1ccc(Cl)cc1Cl)C(=O)Nc1cccnc1 (stereo unspecified)	x	x	-3	x	x	4

Compound activity (PubChem)
